Source: PubChem BioAssay (EPA / NIEHS)
Activity calls are given as the source filed them. Rule for the calls: active = hit-call score of the fitted dose curve at least 0.9, where 1 is the maximum; inactive = score below 0.9.

How the values were obtained:
[1] = read-out: Collagen III, COL3A1 (gene 1281); experiment: BSK_MyoF_CollagenIII: BioMAP Diversity Plus: MyoF Assay for Collagen III Biomarker Activity (AID 2284239); details: primary human lung fibroblasts
How it was run: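 Compounds are added to primary human lung fibroblasts and left for 24 hours. Collagen III is then quantified by ELISA. Analysis takes DMSO as baseline and fits increases in signal.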

[2] = read-out: Actin alpha 1 (ACTA1), ACTA1 (gene 58); experiment: BSK_MyoF_ACTA1: BioMAP Diversity Plus: MyoF Assay for Actin alpha 1 (ACTA1) Biomarker Activity (AID 2284244); details: primary human lung fibroblasts
How it was run: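 Lung fibroblasts, human primary, 24 h compound exposure → a-SMA ELISA. Positive-direction fit vs DMSO control.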

[3] = read-out: Interleukin 2 (IL2), IL2 (gene 3558); experiment: BSK_BT_xIL2: BioMAP Diversity Plus: BT Assay for Interleukin 2 (IL2) Biomarker Activity (AID 2284245); details: primary human B cells with PBMC
How it was run: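 B cell + PBMC co-culture (human primary), compound added, 24 h incubation; secreted IL-2 measured multiplexed on Luminex xMAP; gain-of-signal fit vs DMSO.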

[4] = read-out: Basic fibroblast growth factor (bFGF), FGF2 (gene 2247); experiment: BSK_MyoF_bFGF: BioMAP Diversity Plus: MyoF Assay for Basic fibroblast growth factor (bFGF) Biomarker Activity (AID 2284246); details: primary human lung fibroblasts
How it was run: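 ELISA-measured bFGF level serves as the read-out, taken 24 h after chemical dosing of human lung fibroblasts. Values represent signal gain over the DMSO negative control.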

[5] = read-out: Collagen IV, COL4A1 (gene 1282); experiment: BSK_MyoF_CollagenIV: BioMAP Diversity Plus: MyoF Assay for Collagen IV Biomarker Activity (AID 2284247); details: primary human lung fibroblasts
How it was run: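 Steps: dose human lung fibroblasts; culture 24 h; quantify Collagen IV by ELISA; fit increase versus DMSO control. Parallel SRB total-protein staining (0.1% SRB after 10% TCA fixation, 560 nm) tracks overt cytotoxicity.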

[6] = read-out: Plasminogen activator inhibitor-1 (PAI1), SERPINE1 (gene 5054); experiment: BSK_MyoF_PAI1: BioMAP Diversity Plus: MyoF Assay for Plasminogen activator inhibitor-1 (PAI1) Biomarker Activity (AID 2284256); details: primary human lung fibroblasts
How it was run: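 Activity reflects increased PAI-1, determined by ELISA and compared with DMSO, in human lung fibroblasts treated for 24 h.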

[7] = read-out: Interleukin 17F (IL17F), IL17F (gene 112744); experiment: BSK_BT_xIL17F: BioMAP Diversity Plus: BT Assay for Interleukin 17F (IL17F) Biomarker Activity (AID 2284243); details: primary human B cells with PBMC
How it was run: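 Measures secreted IL-17F from a human B cell plus PBMC co-culture at 24 h post-dose by Luminex xMAP, with DMSO defining baseline activity.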

Measured: AC50

CC1(C)CC(O)CC(C)(C)N1[O]
inactive: [1] | [2] | [3] | [4] | [5] | [6]

c1ccc2c(c1)[nH]c1ccccc12
inactive: [1] | [2] | [3] | [4] | [5] | [6]

CC(C)CCCCCOC(=O)CS
inactive: [1] | [2] | [3] | [4] | [5] | [6]

CC1=CC=C(C(C)C)CC1
inactive: [1] | [7] | [2] | [3] | [4] | [5] | [6]

CCCCCCCCCCCC(C)=O
inactive: [1] | [7] | [2] | [3] | [4] | [5] | [6]

Fc1ccc(Br)cc1
inactive: [1] | [2] | [3] | [4] | [5] | [6]

CCCCCC1=CCCC1=O
inactive: [1] | [7] | [2] | [3] | [4] | [5] | [6]

C=CC(=O)NCOCCCC
inactive: [1] | [7] | [2] | [3] | [4] | [5] | [6]

CCOC(=O)C1=NN(c2ccc(Cl)cc2Cl)C(C)(C(=O)OCC)C1 (stereo unspecified)
inactive: [1] | [2] | [3] | [4] | [5] | [6]

CC=C(C)C=CC=C(C)C
active: [7] 24.9 µM | [3] 28.5 µM | [5] 0.016 µM | [6] 0.016 µM
inactive: [1] | [2] | [4]

CCc1cccc(C)c1N(C(=O)CS(=O)(=O)O)C(C)COC (stereo unspecified)
inactive: [1] | [2] | [3] | [4] | [5] | [6]

CC(Cl)COP(=O)(OCC(C)Cl)OCC(C)Cl (stereo unspecified)
inactive: [1] | [2] | [3] | [4] | [5] | [6]

CC/C=C\C/C=C\C/C=C\CCCCCCCC(=O)OC
active: [1] 10.6 µM | [2] 6.98 µM | [3] 27.5 µM | [4] 9.83 µM | [5] 20 µM | [6] 13.7 µM

CCNc1nc(NC(C)(C)C)nc(OC)n1
inactive: [1] | [2] | [3] | [4] | [5] | [6]

Nc1cccc(N)n1
inactive: [1] | [7] | [2] | [3] | [4] | [5] | [6]
